Laboratory results published in PubChem BioAssay AID504845 (National Center for Advancing Translational Sciences (NCATS), 2011).
Where “and” joins values, the source holds several entries; their conditions need not be identical. Equal values may be shown once. Out of some 390,000 compounds screened, about 150 (0.038%) were called active. Inconclusive results (about 3%) are left out. Calls come from the whole dose curve; as a rule, active = well fitted inhibition curve with a large enough effect; inconclusive = small, poorly fitted or top-dose-only effect; inactive = no such curve, though single readings can be large or run the other way. The list comes from a sample in which actives are over-represented; it also holds similar structures and randomly drawn compounds. More than one record can exist for a structure, and the calls need not agree.

Target: Regulator of G-protein signaling 4 (Homo sapiens) (UniProt P49798)
Sequence (P49798 whole entry, looked up): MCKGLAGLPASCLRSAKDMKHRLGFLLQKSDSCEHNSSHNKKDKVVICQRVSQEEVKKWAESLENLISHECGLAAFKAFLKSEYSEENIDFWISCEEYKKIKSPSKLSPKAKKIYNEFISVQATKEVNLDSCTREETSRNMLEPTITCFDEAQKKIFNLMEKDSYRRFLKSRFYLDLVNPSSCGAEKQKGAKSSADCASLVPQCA
Assay: Inhibitors of Regulator of G Protein Signaling (RGS) 4: qHTS; note: nearly all actives have a fitted effect of over 75% in size
Settings: Transcreener GDP fluorescence polarization, RGS4-accelerated GTP hydrolysis; series mostly up to 114 µM; activity change, negative = inhibition: at the top concentration
Outline: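 MLSMR compounds (23 nl, pin-transferred) preincubated 10 min at room temperature with a 500nM (2x) first reagent, then RGS4 at 900nM (2x) plus Transcreener GDP mix added; fluorescence polarization (620/688 nm) read before and after 90 min at 30 °C.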
% is set by controls: 0 for no effect and ±100 for the full control effect; potency is the fitted concentration of half-maximal effect.

Activity change, negative = inhibition, inactive:
O=C1C[C@@H](c2ccc3ccccc3c2)N1S(=O)(=O)c1ccccc1[N+](=O)[O-] 3.68%
CCCSc1ncc(Cl)c(C(=O)Nc2sc3c(c2C(=O)NCCOC)CCCC3)n1 20.4%
O=[N+]([O-])c1ccc(S(=O)(=O)N2CCN(c3nc(-c4ccccc4)nc4ccccc34)CC2)cc1 9.46%
CCOc1ccc(S(=O)(=O)c2cn(Cc3ccccc3)c3ccc(OCC)cc3c2=O)cc1 1.09%
COc1cccc(N=C2SC(C(=O)Nc3cccc(Cl)c3)CC(=O)N2C)c1 (stereo unspecified) 13.4%
COc1cccc(CNCCSc2nnnn2C)c1OCc1ccccc1Cl -5.25%
Cn1c(=O)c2c(n3c4ccccc4nc13)NC(=O)CC2c1cccc(Cl)c1 (stereo unspecified) -17.3%
Cc1ccccc1CSCCNC(=O)C1CCN(S(=O)(=O)Cc2ccccc2)CC1 23%
O=S(=O)(c1cccc(C(F)(F)F)c1)N1CCN(c2nc(-c3cccs3)nc3ccccc23)CC1 -10.2%
COc1ccc(OC)c(-n2nnc3c(sc4nc(C)c(Br)c(C)c43)c2=O)c1 15.3%
Cc1cccc(CCNC(=O)c2ccc3c(c2)nc2n3CCC(C)C2)c1 (stereo unspecified) -14.1%
COc1ccc(-c2noc(CSc3nnc(-c4ccccc4)n3-c3ccc(F)cc3)n2)c(OC)c1 -3.78%
COC(=O)c1ccc(C2C(C(=O)Nc3ccccc3)=C(C)Nc3nc4ccccc4n32)cc1 (stereo unspecified) 12.3%
OC[C@@H]1O[C@H](n2cnc3c(SCc4ccccc4)ncnc32)[C@H](O)[C@H]1O -4.78%
O=C(Cn1nc(Cc2cccnc2)c2ccccc2c1=O)N1CCN(c2ccccc2F)CC1 15%
CC(C)[C@H]1CC[C@@H](C)C[C@H]1O -127% [at 56.9 µM]
COc1cccc(CNC(=O)c2ccc3c(c2)N(Cc2ccc(C(F)(F)F)cc2)C(=O)c2ccccc2S3)c1OC 20.4%
O=C(NCCc1ccc(Cl)cc1)C1CCCN1C(=O)NCc1ccccc1 (stereo unspecified) 0.986%
Cc1ccc2oc3c(c(=O)c2c1)C(c1ccc(O)cc1)N(Cc1ccc2c(c1)OCO2)C3=O (stereo unspecified) -8.31%
Cc1ccc(SCC(=O)Nc2ccc3oc(-c4ccccc4C)nc3c2)cc1 -0.0912%
O=C(NCCCO)c1nn(-c2ccc(Cl)cc2)nc1CO 28%
Cc1ccccc1CNC(=O)c1cccc(NC(=O)c2nsc3ccccc23)c1 -2.43%
CCOc1ccccc1CNC(=O)Nc1cn(CC(C)C)c(=O)c2ccccc12 5.51%
CCOc1ccc(Nc2c(S(=O)(=O)c3ccccc3)cnc3ccccc23)cc1 21.6%
COc1ccc(CCn2c3c(c(=O)[nH]c2=S)CN(C(C)C)CN3)cc1OC -5.94%
COc1ccc(OC)c(-n2nnc(-c3nc(-c4cc(OC)c(OC)c(OC)c4)no3)c2C)c1 -26.9%
OCCNc1ncnc2oc(-c3ccco3)c(-c3ccco3)c12 -28.3%
Cc1c(C(=O)NCc2ccccc2Br)oc2ccc3c(c12)C(=O)CC(C)(C)O3 7.56%
COc1ccccc1-c1nnc(SCC(N)=O)o1 11.9%
Cc1cc(OC(C)C(=O)Nc2sc3c(c2C(N)=O)CCCC3)ccc1Cl (stereo unspecified) -10.8%
CC1CC2C3CCC4=CC(=O)C=C[C@]4(C)[C@@]3(F)[C@@H](O)C[C@]2(C)[C@@]1(O)C(=O)CO (stereo partly specified) 13.2% [at 56.9 µM]
Cc1ccc2ccc3c(c2n1)NS(=O)(=O)c1ccccc1-3 -16.3%
O=C(c1ccc(F)cc1)C1CCN(CCCCc2ccccc2)CC1 80.5% [at 56.9 µM]
S=C(Nc1ccc(Cl)cc1Cl)N1CCCC1 17.2%
Cc1ccc(C)c(S(=O)(=O)n2nc(C)c(S(=O)(=O)N3CCC(C)CC3)c2C)c1 1.81%
CC(C)NC(=O)C1CCC(Cn2c(=O)c3sccc3n(Cc3ccc(F)cc3)c2=O)CC1 (stereo unspecified) 11.4%
COc1ccc(Cl)cc1NC(=O)C(C)Sc1nc2c(c(=O)[nH]1)CCCC2 (stereo unspecified) 30.7%
COc1cc(OC)c2c(C)cc(=O)oc2c1C(CCN1CCCCC1)c1ccc(N(C)C)cc1 (stereo unspecified) 0.18%
CC(=O)c1cccc(NC(=O)CSc2nc3c(c(=O)[nH]2)CCC3)c1 16.8%
O=C(COc1ccc(Cl)cc1)Nc1ccc(-c2nc3cc(Cl)ccc3o2)c(O)c1 -9.26%
Cc1ccc(NC(=O)CCCn2c(=O)c3cccn3c3ccccc32)cc1Cl 7.61%
COc1ccc2c(C)c(CCC(=O)NCc3ccc(OC)c(OC)c3)c(=O)oc2c1 -14.1%
Cc1csc(-c2nc3ccccc3n2C)n1 -622% [at 56.9 µM, above what the read-out allows, likely interference]
C=CC1(C)CC(=O)C2(O)C(C)(O1)C(OC(C)=O)C(O)C1C(C)(C)CCC(O)C12C (stereo unspecified) -6.89% [at 56.9 µM]
Cc1ccc(-c2nn(CC(C)(C)C)c3ncnc(N)c23)cc1 117% [at 56.9 µM]
Nc1ccc2c3c(cccc13)C(=O)NC2=O -13.2% [at 56.9 µM]
COc1ccc(CNC(=O)c2cc3c(=O)[nH]c4ccccc4c3s2)cc1 -9.46%
Cc1ccc(C)n1-c1nnc(N2CCC(C(=O)NCc3ccccc3Cl)CC2)s1 0.173%
O=C1C2C(c3ccccc3)CC=CC2C(c2ccoc2)N1Cc1ccccc1 (stereo unspecified) -10.6%
CSc1nc(Nc2ccc(F)cc2)cc(-c2ccccc2)n1 5.75%
O=C(c1ccc2c(c1)N(Cc1ccccc1)C(=O)c1ccccc1S2(=O)=O)N1CCC(Cc2ccccc2)CC1 8.32%
O=C1CC(c2ccccc2)CC2=C1C(c1ccco1)n1nc(C(F)(F)F)nc1N2 (stereo unspecified) 12.1%
CCCN1CCN(CCCNC(=O)c2ccc3nc(Cc4ccccc4)oc3c2)CC1 18.4%
CCC1=Nc2cc(C(=O)NCC(C)c3ccccc3)ccc2Sc2ccc(C)cc21 (stereo unspecified) -7.58%
O=C(Nc1c(C(=O)N2CCN(c3ccc(F)cc3)CC2)oc2ccccc12)c1ccco1 12.6%
NC(=O)CSc1nc2c(oc3ccccc32)c(=O)n1Cc1ccccc1 -46.5%
COc1cc(CN(CC2CCCO2)C(=O)c2ccccc2F)cc(OC)c1OC (stereo unspecified) -2.76%
CC1CCCCN1S(=O)(=O)c1ccc(F)c(C(=O)Nc2ccccc2C(F)(F)F)c1 (stereo unspecified) 4.05%
O=S(=O)(Nc1cccc2cccnc12)c1cccc2cccnc12 9.93%
COc1ccc2ncc3c(-c4ccc(C)c(C)c4)nn(CC(=O)NC4CCCC4)c3c2c1 26.8%
COc1ccc(Cc2nc3ccc(C(=O)NCc4ccccc4C)cc3o2)cc1 1.01%
CCOC(=O)c1cccc(NC(=O)C(Cc2ccccc2)NS(=O)(=O)c2cccc3nsnc23)c1 (stereo unspecified) -4.55%
COc1ccc(-c2cccc(NS(=O)(=O)c3cc(C)c(OC)c(C)c3C)c2)nn1 -39.8%
COc1ccc(CC(=O)NCCc2sc3nc(-c4ccc(OC)cc4)nn3c2C)cc1 23.7%
CCC(=O)Nc1cccc(C(=O)OCc2cc(=O)n3nc(CC)sc3n2)c1 -4.68%
CCn1c(CN2CCC(C)CC2)nc2cc(NC(=O)c3ccccc3[N+](=O)[O-])ccc21 -7.66%
C=C1CCN(C(CC(C)C)C(=O)NCc2cc(OC)c(OC)c(OC)c2)S(=O)(=O)c2ccccc21 (stereo unspecified) -6.11%
Cn1c(=O)c2c(nc(SCC(=O)Nc3ccc(F)cc3)n2Cc2ccccc2)n(C)c1=O -15.8%
Cc1ccc(CCNC(=O)C2CCN(c3nnc(-n4cccc4CNc4ccc(C)cc4)s3)CC2)cc1 29.4%
CCOC(=O)c1ccc(NC(=O)Cn2c(=O)n(-c3ccc(C)cc3)c(=O)c3c2cnn3C)cc1 2.84%
CCN(CC)c1nc(C#N)nc(OC)n1 23.2%
Cc1ccc(Cl)cc1N1CCN(S(=O)(=O)c2cc3[nH]c(=O)c(=O)[nH]c3cc2C)CC1 -20%
COc1cc(OC)cc(C(=O)Nc2ccc3nc(Nc4cccc(C(F)(F)F)c4)cc(C)c3c2)c1 -2.35%
COC(=O)c1cccc(Cn2nnc3sc4c(c3c2=O)CCC(C(C)(C)C)C4)c1 (stereo unspecified) -10.7%
Cc1oc2ccc(O)c(CN3CCC(C)CC3)c2c1C(=O)Nc1ccccc1 15.4%
CCn1c2ccccc2c2cc(NC(=O)COc3ccc(C)cc3C)ccc21 19.8%
Cc1ccc(F)cc1S(=O)(=O)N1CCC(c2nc3ccccc3s2)CC1 -18.9%
Cc1ccccc1CSc1nc2c([nH]c3ccccc32)c(=O)n1C 4.27%
CCCc1nn2c(=O)cc(COC(=O)c3ccc(NC(=O)COc4ccc(F)cc4)cc3)nc2s1 18.8%
CCOC(=O)c1[nH]c(C)c(CCC(=O)NCc2ccccc2C)c1C 19.7%
CCOc1ccc(NC(=O)CSc2nnc3c(n2)[nH]c2ccc(S(=O)(=O)N4CCOCC4)cc23)cc1 0.0899%
COC(=O)c1ccccc1NC(=O)Cn1c(=O)n(-c2cccc(C(F)(F)F)c2)c(=O)c2c(C)c(C)sc21 21.6%
CC(N)(C(=O)O)c1ccc(-c2nn[nH]n2)cc1 (stereo unspecified) 10% [at 56.9 µM]
COC(=O)c1cc2occc2n1Cc1nc(-c2ccc(C)cc2)oc1C 12.1%
O=S(=O)(c1ccc2nc(NCc3ccccc3Cl)ccc2c1)N1CCCCC1 0%
CN1C(=O)c2[nH]nc(-c3ccc(F)cc3)c2C1c1ccccn1 (stereo unspecified) 0.713%
Cc1ccc(Nc2ccc3cc(S(=O)(=O)N4CCCCC4)ccc3n2)cc1F -14.4%
Cc1cc2c(cc3c(SCc4cccc(Cl)c4)nnc(C)n32)o1 4.36%
Oc1ccc(Cl)cc1C1C=C(c2ccc3c(c2)OCO3)NC(c2ccc(F)c(Br)c2)N1 (stereo unspecified) -52.5%

Potency, inactive and 23.8 µM (active):
CC[C@@H]1Cc2cc(O)ccc2C2=C1c1ccc(O)cc1C[C@H]2CC

Potency, inactive:
Cc1ccc(NC(=O)c2cccc(N(C)C)c2)cc1NC(=O)c1ccc(O)cc1
